# Hits are enriched below; roughly 2% of the tested compounds scored in any of these assays.
# ClpP mod – qHTS Assay for Activators of ClpP; ATP-dependent Clp protease proteolytic subunit (Bacillus subtilis (strain 168)), P80244; purified B. subtilis ClpP, FRET peptide cleavage, 20 min; Potency, µM (highest dose often 57.5 µM), without a hit: at the highest dose activity change, negative = active; hit rate 1.9% among 340,000; active = well fitted falling curve with a large enough effect; inconclusive = small, poorly fitted or top-dose-only effect; inactive = no such curve, though single readings can be large or run the other way; also: potency is read from the fitted curve at half-maximal effect; the source files actives as falling curves though it sought activators and does not explain the sign; nearly all actives have a fitted effect of over 65% in size
#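 ClpP 10 microg/mL final, pH 8 Tris/KCl buffer with BSA, glycerol, Tween-20; compound pinned in; FRET-FV substrate; RT 20 min; Ex320/Em430; ΔFRET vs ADEP 5.8 microM, DMSO, no enzyme.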
# IL-2 act – activators of IL-2; AID 652025; activation, % (series mostly up to about 46 µM); IL-2 activation reporter assay, cell-based qHTS; stimulated with anti-CD3/CD4/CD28 beads; in transgenic mouse T cells; hit rate 0.065% among 360,000; in the data active = activation above about 50%; inconclusive = mostly about 30% to 49%; also: 0% is about no effect
#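 Screening format: compound pinned onto unstimulated transgenic mouse T cells, 60 min incubation, then anti-CD3/anti-CD4/anti-CD28 bead stimulation for 18 hours at 37 degrees C, followed by EGFP and DsRed detection.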
# NPSR antagonist – neuropeptide S receptor (human) antagonism, cAMP | Q6W5P4 | CHO-NPSR cells, cAMP TR-FRET, antagonist mode | Potency, µM (top dose mostly 38.3 µM), inactives show at the top dose activity change, negative = inhibition, actives largely listed as inhibitors | hit rate 1% among 220,000; also: potency is read from the fitted curve at half-maximal effect; % is scaled to controls: 0 for no effect and ±100 for the full control effect; nearly all actives have a fitted effect of over 50% in size
# PKM2 act – increases activity of human pyruvate kinase M2; P14618; purified PKM2, Kinase-Glo ATP luminescence, activation; response scale: 0% is enzyme alone, no compound; Potency, µM (titrated, usually from 57.5 µM), for the others: at the top dose activation, actives largely listed as activators; hit rate 0.34% among 260,000; AID 1631; also: potency is read from the fitted curve at half-maximal effect; % is scaled to controls: 0 for no effect and ±100 for the full control effect; nearly all actives have a fitted effect of over 55% in size
# Target sequence (P14618 whole entry, looked up): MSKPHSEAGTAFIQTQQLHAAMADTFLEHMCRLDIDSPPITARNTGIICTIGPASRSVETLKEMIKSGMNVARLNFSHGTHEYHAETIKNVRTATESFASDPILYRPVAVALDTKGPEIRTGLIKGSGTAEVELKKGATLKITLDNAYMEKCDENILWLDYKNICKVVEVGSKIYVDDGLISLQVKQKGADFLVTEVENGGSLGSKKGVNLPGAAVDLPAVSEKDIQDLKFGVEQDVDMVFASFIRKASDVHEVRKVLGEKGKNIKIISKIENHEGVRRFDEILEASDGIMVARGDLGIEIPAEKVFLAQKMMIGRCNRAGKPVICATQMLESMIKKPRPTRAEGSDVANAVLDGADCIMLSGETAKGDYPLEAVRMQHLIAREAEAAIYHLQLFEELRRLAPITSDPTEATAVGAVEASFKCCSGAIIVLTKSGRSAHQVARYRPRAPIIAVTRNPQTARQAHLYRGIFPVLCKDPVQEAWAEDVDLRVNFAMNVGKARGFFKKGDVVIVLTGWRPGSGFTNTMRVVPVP
#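 Kinase-Glo luminescence reports ATP generated from ADP (0.1 mM) and PEP (0.5 mM) by purified hPK-M2 after 1 h at room temperature, pH 7.2 imidazole buffer; intermediate enzyme activity allows detecting inhibitors and activators.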
# * marks the source's active call; other numbers are inactive results; ? = inconclusive; nt = no result given; ! = not confirmed by another sample; [ ] = remark or other dose. Unless noted, calls follow the shape of the dose curve; as a rule, active = well fitted curve in the direction sought with a large enough effect; inconclusive = small, poorly fitted or top-dose-only effect, or another doubt; inactive = no such curve, though single readings can be large; an effect the other way counts as inactive or inconclusive.
SMILES,ClpP mod,IL-2 act,NPSR antagonist,PKM2 act
COC(=O)Nc1ccc(S(=O)(=O)N2CCC(C(=O)N(C)C3CCCCC3)CC2)cc1,12.6µM*,-0.8,-14.0%,3.5%
COc1cc(/C=C2\SC(=S)N(Nc3ccccc3)C2=O)ccc1O,28.2µM*,-0.2,-33.2%,-1.7%
O=C(NCCN1CCCCC1)c1ccc(Cn2c(SCc3ccc(F)cc3)nc3cccnc32)cc1,31.6µM*,nt,nt,nt
COc1ccc(NC(=O)C(=O)NCC(=O)Nc2cc(OC)ccc2OC)cc1,10µM*,2.3,nt,1.0%
COc1ccc(-c2nnc(N(C)C(=O)c3ccno3)s2)cc1,22.4µM*,1.4,3.4%,10.8%
CCCn1c(/C=C/c2ccccc2)nc2ccccc21,12.6µM*!,-2.6,-7.2%[46.1 µM],11.2%
CCC(C)(C)NC(=O)C(c1ccc(OC)cc1)N(Cc1ccccc1)C(=O)CCC(=O)Nc1cc(C)on1 (stereo not drawn),nt,-0.1,nt,0.0%
OCCCN=c1cc(-c2ccccc2)oc2ccc(Cl)cc12,31.6µM*,-0.4,1.0%[46.1 µM],2.9%
COCCn1c(N)c(C(=O)NS(=O)(=O)c2ccc(C)cc2)c(=O)[nH]c1=O,nt,1.8,0.8%,25.1µM*
COc1ccc(N=c2oc3cc(O)ccc3cc2C(=O)NCC2CCCO2)c(OC)c1 (stereo not drawn),25.1µM*,5.8,7.4%[46.1 µM],2.1%
CC1=C(C(=O)Nc2ccc(Cl)cc2)C(c2ccccc2C)n2ncc(C(=O)Nc3ccc(C)cc3)c2N1 (stereo not drawn),31.6µM*,nt,nt,nt
CCOc1ccc(CN2CCNC(=O)C2CC(=O)NCCc2cnccn2)cc1 (stereo not drawn),0.1%,-2.7,nt,nt
Cc1cc(C(=O)CN2CCC(C)CC2)c(C)n1-c1ccc(F)cc1,0.5%,1.1,20.4%,-6.1%
Cc1ccc(-c2cc(C(F)F)nc(NCc3cccs3)n2)cc1,-21.3%,0.0,5.8%,1.4%
CCCCC1OC23CCCCC2C(C#N)(C#N)C1(C#N)C(=N)O3 (stereo not drawn),-85.5%,0.6,12.6%,4.5%
CCOC(=O)c1sc2nc(-c3ccco3)c3c(c2c1N)CC(C)(C)OC3,-7.0%,1.1,10µM*,?
C=CCOc1c(CNc2ccc(C(=O)O)cc2)cccc1OC,-10.5%,11.3,1.6%,0.5%
CC(=O)c1cc(C#N)c(NCc2ccccc2)nc1C,nt,0.2,-6.4%,-0.6%
CCCSc1ccc2nc(-c3ccccc3)cn2c1,22.4µM*,0.1,?,-55.1%
CCOc1ccc2c(C)nc(NC3=NC(C)(C)C=C(C)N3)nc2c1,3.98µM*,3.6,-16.3%[46.1 µM],-2.0%
O=S(=O)(Nc1ccc(Cl)cc1)c1ccc2c(c1)CCO2,nt,-3.0,34.6%,17.8µM*
Cc1sc2nc3c4ccccc4c(NCc4ccco4)nn3c(=O)c2c1C,25.1µM*,4.0,?,6.6%
O=C(NCc1cccnc1)C(=O)NCC(c1ccco1)N1CCN(c2ccccc2F)CC1 (stereo not drawn),17.8µM*,-0.1,-3.0%,-0.5%
O=C(O)c1cc2cc(Cc3cccnc3)ccc2o1,nt,nt,-1.1%[46.1 µM],nt
O=C(CCCc1c[nH]c2ccccc12)N1CCOCC1,-9.4%,-0.9,-0.9%[46.1 µM],-6.3%
SMILES,ClpP mod,IL-2 act,NPSR antagonist,PKM2 act
Cc1cc(C)nc(-n2nc(C)cc2NC(=O)COC(=O)CCC(=O)c2cccs2)n1,28.2µM*,0.0,-11.2%[46.1 µM],2.3%
COc1ccc(NC(C)=O)cc1NC(C)C(=O)Nc1ccc(S(=O)(=O)N2CCCCC2)cc1 (stereo not drawn),-1.5%,2.6,nt,nt
CC(=O)C1=C(C)NC(SCC(=O)Nc2nc3ccccc3s2)=C(C#N)C1c1ccc(Cl)cc1 (stereo not drawn),-17.9%,-2.3,-18.0%[46.1 µM],0.8%
CC(C)N1CC2=C(C1=O)C(c1ccc(O)cc1)NC(=O)N2C (stereo not drawn),nt,2.1,26.3%,-0.5%
Cc1cc(C)nc(Sc2ccc(/C=C(\C#N)C(N)=O)o2)n1,28.2µM*,1.2,-11.6%,-13.5%
CCN1CC=C2C(C#N)=C(N)C(C#N)(C#N)C(c3cc(Cl)ccc3Cl)C2C1 (stereo not drawn),22.4µM*,-0.5,-8.4%[46.1 µM],-0.9%
CN(CCOc1ccccc1)C(=O)C1CCC(=O)N(CCCN2CCOCC2)C1 (stereo not drawn),-11.5%,-1.5,nt,-14.3%
O=C(Nc1ccc(OC(F)F)c(Cl)c1)Nc1ccc2c(c1)OCO2,0.7%,-0.5,-9.3%[46.1 µM],-0.2%

# Assay outcomes as filed in PubChem BioAssay.
